# Assay results from the supplement of paper PMC3484114.
# ± gives the standard deviation.
# Tested on: OVCAR-3-derived ovarian cancer stem-like cells (spheroids)
# Assay: cell growth relative to untreated control; higher = more growth (less inhibition)
# Settings: 2.29 µM; 96 h
# Outline: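 OVCAR-3 spheroid-derived stem-like cells were trypsin-dissociated, seeded at 50,000 cells/mL in stem cell medium in ultra-low attachment 96-well plates and preincubated 24 h. Compounds were then added at 2.29 uM for 96 h at 37°C, 5% CO2, in 4 replicate wells. Viability was read as TOX8 resazurin fluorescence (ex 560/em 590 nm) after 4 h. Percent growth was calculated relative to untreated wells after blank subtraction and Grubbs outlier removal.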
row,SMILES,cell growth [%]
1,CCC[CH2][Pb]([Cl])([CH2]CCC)[CH2]CCC,5.1 ± 5.5
2,[O-][n+]1ccccc1[S-].[O-][n+]1ccccc1[S-].[Zn+2],95.8 ± 7.8
3,CC1=C2C(=CC(C)(C)[C@@H]2O)C(=O)[C@](C)(O)C12CC2,20.3 ± 2.4
4,C[n+]1ccc(-c2cc[n+](C)cc2)cc1,101 ± 11
5,CO[C@@H](/C(C)=C/C=C/C(C)=C/c1coc(C)n1)[C@@H](C)[C@@H]1C[C@H](O)[C@@]2(C)O[C@@H]2/C=C/[C@@H](C)[C@H]2C[C@H](CC(=O)O2)C[C@@H]2O[C@H]2C(=O)O1,40.6 ± 7.4
6,CCCCCn1cc2c3c(cccc31)C1C=C(C)CN(C)[C@@H]1C2.Cc1ccc(C(=O)OC(C(=O)O)C(OC(=O)c2ccc(C)cc2)C(=O)O)cc1 (stereo unspecified),78.9 ± 11
7,CC(O)CCC(=O)c1ccoc1 (stereo unspecified),99 ± 17
8,[Cl][Cd][Cl],87.6 ± 51
9,C=C1C(=O)O[C@@H]2C[C@@H](C)[C@@H]3C=CC(=O)[C@@]3(C)[C@@H](O)[C@H]12,14.5 ± 2.5
10,CC(C)OP(=O)(OC(C)C)C(N(C)C)P(=O)(OC(C)C)OC(C)C.[Cl][Sn]([Cl])([Cl])[c]1ccccc1,62.2 ± 17
11,CC[PH+](CC)CC.[Cl][Au],103 ± 27
12,Cc1cc2c(C(C)C)c(O)c(O)c(C=O)c2c(O)c1-c1c(C)cc2c(C(C)C)c(O)c(O)c(C=O)c2c1O,86 ± 61
13,O=C1NC(=S)NC(=O)C1C(=O)Nc1ccccc1,23.7 ± 5.9
14,C[C@@H]1CCOC(=O)/C=C/C=C\C(=O)O[C@@H]2C[C@H]3O[C@@H]4[C@@H]5O[C@]5(C)[C@H](O)C[C@]4(COC(=O)[C@H]1O)[C@]2(C)[C@@]31CO1,13.4 ± 5.4
15,COC1CC(O[C@H]2CC[C@]3(C=O)[C@H]4CC[C@]5(C)[C@@H](C6=CC(=O)OC6)CC[C@]5(O)[C@@H]4CC[C@]3(O)C2)OC(C)C1O (stereo partly specified),52.2 ± 16
16,CC(C)C(NC(=O)C(C(C)C)N(C)C)C(=O)N(C)C(C(=O)N1CCCC1C(=O)N1CCCC1C(=O)NCc1ccccc1)C(C)C (stereo unspecified),24.5 ± 8.1

row,SMILES,cell growth [%]
1,C1CCNCC1.S=C(S)N1CCCCC1,36.2 ± 3.5
2,NC(=O)OCc1c(O)c2c(c(O)c1COC(N)=O)C(=O)C=CC2=O,95.9 ± 14
3,CCCNC1=C(C)C(=O)C2=C(C1=O)[C@H](COC(N)=O)[C@]1(OC)[C@@H]3N[C@@H]3CN21,60.4 ± 24
4,C=C(C)C(=O)OC1CCC2(C)C(CCC3C2CCC2(C)C(c4ccc(=O)oc4)CC4OC432)C1 (stereo unspecified),92.2 ± 18
5,Cc1cc(N(CCOS(C)(=O)=O)CCOS(C)(=O)=O)ccc1C=Nc1ccc(-c2csc(-c3ccccc3)n2)c(Cl)c1,97.7 ± 47
6,C=C1C(C)C2C(Cc3ccccc3)NC(=O)C23C(OC(C)=O)/C=C/C(C)(O)CC(C)C/C=C/C3C1O (stereo unspecified),90.3 ± 20
7,COc1ccc(-c2cc(=O)c3c(OC)c(OC)c(OC)cc3o2)cc1,120 ± 31
8,C[C@@H]1CC[C@@]2(OC1)O[C@H]1CC3[C@@H]4CC=C5C[C@@H](O[C@@H]6O[C@H](CO)[C@@H](O[C@@H]7O[C@@H](C)[C@H](O[C@@H]8O[C@@H](C)[C@H](O)[C@@H](O)[C@@H]8O)[C@@H](O)[C@H]7O)[C@H](O)[C@H]6O[C@@H]6O[C@@H](C)C(O)[C@@H](O)[C@H]6O)CC[C@]5(C)[C@H]4CC[C@]3(C)[C@H]1[C@@H]2C (stereo partly specified),8.03 ± 3.1
9,CC(=O)OC1C(O)C(C)OC(OC2C(OC(=O)C3CCC4C(C3)OC3(CC(OC(=O)/C=C/c5ccccc5)C(C)CO3)C43CO3)OC(C)C(O)C2OC(C)=O)C1O (stereo unspecified),5.3 ± 3.2
10,CC[C@@]1(O)C[C@H](O[C@H]2C[C@H](N(C)C)[C@H](O)[C@H](C)O2)c2c(cc3c(c2O)C(=O)c2c(O)ccc(O)c2C3=O)[C@H]1C(=O)OC,50.3 ± 31
11,COc1ccc(C[C@@H]2NC[C@@H](O)[C@@H]2OC(C)=O)cc1,94.2 ± 33
12,CNC(=O)ON(C(C)=O)C(=O)NC,114 ± 42
13,CC[C@H](C)[C@@H]1NC(=O)[C@@H](NC(=O)c2c3nc4c(C(=O)N[C@@H]5C(=O)N[C@@H](C(C)C)C(=O)N6CCC[C@H]6C(=O)N(C)CC(=O)N(C)[C@@H](C(C)C)C(=O)O[C@@H]5C)ccc(C)c4oc-3c(C)c(=O)c2N)[C@@H](C)OC(=O)[C@H](C(C)C)N(C)C(=O)CN(C)C(=O)[C@@H]2CCCN2C1=O,10.9 ± 3.5
14,CO[C@H]1Nc2c(ccc(C)c2O)C(=O)N2C=C(/C=C/C(N)=O)C[C@@H]12,12.8 ± 2.4
15,CC1=C(N2CC2)C(=O)C(CO)=C(N2CC2)C1=O,9 ± 3.5
